One may read the AC50 as the concentration giving half of the maximal activity seen.

The structures appear in SMILES notation. Inconclusive results are not listed. Active and inactive are the calls of the source. Rule for the calls: active = hit-call score of the fitted dose curve at least 0.9, where 1 is the maximum; inconclusive = response in the unintended direction; inactive = score below 0.9.

Sequence of Androgen Receptor/SRC-1 Co-activator, AR (gene 367) (P10275 whole entry, looked up, the tested form may be a part): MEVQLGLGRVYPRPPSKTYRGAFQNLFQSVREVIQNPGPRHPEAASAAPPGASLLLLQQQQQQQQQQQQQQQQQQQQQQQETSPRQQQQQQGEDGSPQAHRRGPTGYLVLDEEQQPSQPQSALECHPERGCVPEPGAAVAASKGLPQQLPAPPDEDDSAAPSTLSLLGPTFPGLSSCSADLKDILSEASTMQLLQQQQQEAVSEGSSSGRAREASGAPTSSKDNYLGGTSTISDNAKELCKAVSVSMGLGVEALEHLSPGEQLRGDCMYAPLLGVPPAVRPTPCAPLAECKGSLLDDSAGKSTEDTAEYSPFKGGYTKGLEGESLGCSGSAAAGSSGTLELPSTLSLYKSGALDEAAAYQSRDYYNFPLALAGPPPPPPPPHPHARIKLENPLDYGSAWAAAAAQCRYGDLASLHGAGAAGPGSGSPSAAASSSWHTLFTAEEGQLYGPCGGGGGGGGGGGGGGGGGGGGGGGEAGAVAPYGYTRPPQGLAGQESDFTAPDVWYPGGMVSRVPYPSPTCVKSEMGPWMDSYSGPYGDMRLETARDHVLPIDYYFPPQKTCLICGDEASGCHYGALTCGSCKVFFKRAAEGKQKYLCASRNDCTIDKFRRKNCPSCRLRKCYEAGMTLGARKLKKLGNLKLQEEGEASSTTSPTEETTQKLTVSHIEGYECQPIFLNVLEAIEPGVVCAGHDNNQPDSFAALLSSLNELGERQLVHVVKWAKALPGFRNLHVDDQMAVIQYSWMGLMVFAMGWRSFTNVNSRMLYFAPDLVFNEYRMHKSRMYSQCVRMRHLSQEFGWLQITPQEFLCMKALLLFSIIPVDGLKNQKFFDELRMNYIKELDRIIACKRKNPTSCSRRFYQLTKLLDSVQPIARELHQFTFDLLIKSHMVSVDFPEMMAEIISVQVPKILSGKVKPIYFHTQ
T1 sequence (P03372 whole entry, looked up, the tested form may be a part): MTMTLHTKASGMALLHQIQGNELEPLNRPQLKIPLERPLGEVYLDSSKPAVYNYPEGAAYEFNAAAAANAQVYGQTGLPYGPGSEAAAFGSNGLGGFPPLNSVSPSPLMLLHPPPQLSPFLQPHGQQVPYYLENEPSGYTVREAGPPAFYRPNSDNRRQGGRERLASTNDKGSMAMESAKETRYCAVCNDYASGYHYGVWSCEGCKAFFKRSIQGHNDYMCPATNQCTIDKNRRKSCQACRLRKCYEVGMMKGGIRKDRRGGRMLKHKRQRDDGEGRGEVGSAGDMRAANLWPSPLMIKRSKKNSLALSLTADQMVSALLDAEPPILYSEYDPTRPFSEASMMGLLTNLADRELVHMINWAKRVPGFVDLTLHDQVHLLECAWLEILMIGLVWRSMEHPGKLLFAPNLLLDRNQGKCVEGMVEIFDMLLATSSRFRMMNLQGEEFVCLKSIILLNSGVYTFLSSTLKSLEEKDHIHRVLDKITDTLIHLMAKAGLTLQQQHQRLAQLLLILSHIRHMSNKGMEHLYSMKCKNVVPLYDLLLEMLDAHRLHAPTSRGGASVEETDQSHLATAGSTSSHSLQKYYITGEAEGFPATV
T1 sequence (Q92731 whole entry, looked up, the tested form may be a part): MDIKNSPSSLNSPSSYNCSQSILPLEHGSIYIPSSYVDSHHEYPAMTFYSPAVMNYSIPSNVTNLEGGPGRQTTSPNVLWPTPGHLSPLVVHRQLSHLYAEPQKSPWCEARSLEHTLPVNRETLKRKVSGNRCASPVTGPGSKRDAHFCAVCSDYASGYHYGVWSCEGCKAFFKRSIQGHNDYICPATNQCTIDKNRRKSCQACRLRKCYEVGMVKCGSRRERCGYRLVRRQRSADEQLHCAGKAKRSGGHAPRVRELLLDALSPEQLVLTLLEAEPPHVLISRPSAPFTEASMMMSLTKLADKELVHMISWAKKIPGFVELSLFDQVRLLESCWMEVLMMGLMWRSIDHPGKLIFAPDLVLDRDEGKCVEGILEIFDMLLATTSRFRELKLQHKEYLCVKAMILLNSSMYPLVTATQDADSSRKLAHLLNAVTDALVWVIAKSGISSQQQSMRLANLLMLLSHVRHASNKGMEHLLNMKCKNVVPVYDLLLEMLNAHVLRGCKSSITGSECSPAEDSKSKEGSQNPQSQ

The first experiment concerns the target T1, Estrogen receptor (Homo sapiens) + Estrogen receptor beta (Homo sapiens) (UniProt P03372+Q92731). The experiment is described as follows: OT_ER_ERaERb_0480: Odyssey Thera (OT) 8-hour HEK293T Protein-Complementation Assay for Estrogen Receptor-alpha/-beta Heterodimer (AID 2283352). A digest of the protocol: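 Human HEK293T cells were treated for 8 hours and receptor heterodimerisation was detected through reconstitution of a fluorescent reporter split between ER-alpha and ER-beta ligand-binding domains. Activity was analysed as gain of signal against DMSO.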
For `O=CCCl`, the outcome was inactive.
Still for that read-out and setting: under `N#CCC#N` stands “inactive”.
As for `O=C(O)COc1ccc(Cl)cc1`, the result was inactive.
For the molecule `CCC[CH2][Sn]([Cl])([Cl])[CH2]CCC`, the outcome was inactive.
The same measure, in the same setting: as for `CC(=Cc1ccccc1)[N+](=O)[O-]`, the entry is “inactive”.
The same measure, in the same setting: as for `CC(C)N(C(=O)CCl)c1ccccc1`, the entry is “inactive”.
The same measure, in the same setting: under `O=C(NC(=O)c1c(F)cccc1F)Nc1cc(Cl)c(OC(F)(F)C(F)C(F)(F)F)cc1Cl` (configuration not stated) stands “inactive”.
Take `O=S1(=O)OC(c2cc(Br)c(O)c(Br)c2)(c2cc(Br)c(O)c(Br)c2)c2ccccc21`: the AC50 is 15.2 µM (active).
Take `CCCSP(=S)(OCC)Oc1ccc(SC)cc1` (configuration not stated): the AC50 is 22.7 µM (active).
As to `CC(C)=CC1C(C(=O)OCc2cccc(Oc3ccccc3)c2)C1(C)C` (configuration not stated), the outcome was inactive.
The same measure, in the same setting: under `CNC(=O)O/N=C/C(C)(C)S(C)(=O)=O` stands “inactive”; under `CCOc1ccc(N)cc1`, “inactive”.
Consider `Cc1cc(Cl)ccc1OC(C)C(=O)O` (configuration not stated), for which the outcome was inactive.
Take `CCCCCCCCCCCCN(C)C`: the outcome was inactive.
On the same count and under the same terms, under `CC(O)(CS(=O)(=O)c1ccc(F)cc1)C(=O)Nc1ccc(C#N)c(C(F)(F)F)c1` (configuration not stated) stands “inactive”; under `O=C(NC(=O)c1c(F)cccc1F)Nc1ccc(Cl)cc1`, “inactive”.
Take `CCOCn1c(-c2ccc(Cl)cc2)c(C#N)c(Br)c1C(F)(F)F`: the AC50 is 16.9 µM (active).
On to `Oc1c(Br)cc(Br)cc1Br`, for which the result was inactive.
With `CCN(CCO)CCO`, the outcome was inactive.

The target in a further experiment is Androgen Receptor/SRC-1 Co-activator, AR (gene 367) (UniProt P10275). The experiment is described as follows: OT_AR_ARSRC1_0960: Odyssey Thera (OT) 16-hour HEK293T Protein-Complementation Assay for Androgen Receptor/SRC-1 Co-activator (AID 2283353).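 Note: actives raise the signal above DMSO so potency reflects increased AR and SRC-1 complex.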 Put shortly:
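Interaction of AR with SRC-1 was followed by YFP fragment complementation in HEK293T cells after 16 h of dosing. Gain of nuclear-over-cytoplasmic 488 nm fluorescence against DMSO controls defined activity.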
Take `O=C(CCl)Nc1ccccc1`: the AC50 is 28.2 µM (active).
With `O=C1c2ccccc2C(=O)C1C(=O)C(c1ccccc1)c1ccc(Cl)cc1` (configuration not stated), the molecule was classed as inactive.
On to `O=[N+]([O-])c1ccc(Cl)c([N+](=O)[O-])c1`, for which the AC50 is 9.86 µM (active).
In the case of `N#CCC#N`, the outcome was inactive.
In the case of `CC(=Cc1ccccc1)[N+](=O)[O-]`, the AC50 is 16.7 µM (active).
As for `CC(C)N(C(=O)CCl)c1ccccc1`, the AC50 was 45.7 µM (active).
Turning to `O=C(NC(=O)c1c(F)cccc1F)Nc1cc(Cl)c(OC(F)(F)C(F)C(F)(F)F)cc1Cl` (configuration not stated), the outcome was inactive.
Take `O=S1(=O)OC(c2cc(Br)c(O)c(Br)c2)(c2cc(Br)c(O)c(Br)c2)c2ccccc21`: the result was inactive.
`CNC(=O)O/N=C/C(C)(C)S(C)(=O)=O`: the molecule was called inactive.
With `O=S1OC[C@@H]2[C@H](CO1)[C@]1(Cl)C(Cl)=C(Cl)[C@@]2(Cl)C1(Cl)Cl` (some centres not stated), the molecule was classed as inactive.

Another experiment shares this target. Put plainly: OT_AR_ARSRC1_0480: Odyssey Thera (OT) 8-hour HEK293T Protein-Complementation Assay for Androgen Receptor/SRC-1 Co-activator (AID 2283354).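 Note: hits raise the complementation signal above DMSO so AC50 marks enhancers.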 Put shortly:
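HEK293T cells stably expressing AR and SRC-1 fused to Venus YFP fragments, imaged 8 h after dosing. Complementation fluorescence scored as nuclear/cytoplasmic ratio at 488 nm in at least 400 cells per image; gain fitted versus DMSO.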
As for `O=C(CCl)Nc1ccccc1`, the AC50 was 59.5 µM (active).
As for `O=C1c2ccccc2C(=O)C1C(=O)C(c1ccccc1)c1ccc(Cl)cc1` (configuration not stated), the AC50 was 30 µM (active).
Same read-out and setting: as for `O=[N+]([O-])c1ccc(Cl)c([N+](=O)[O-])c1`, the figure is 15 µM (active).
`N#CCC#N`: the molecule was classed as inactive.
As to `CC(=Cc1ccccc1)[N+](=O)[O-]`, the AC50 was 18 µM (active).
Take `CC(C)N(C(=O)CCl)c1ccccc1`: the outcome was inactive.
With `O=C(NC(=O)c1c(F)cccc1F)Nc1cc(Cl)c(OC(F)(F)C(F)C(F)(F)F)cc1Cl` (configuration not stated), the call was inactive.
`O=S1(=O)OC(c2cc(Br)c(O)c(Br)c2)(c2cc(Br)c(O)c(Br)c2)c2ccccc21`: the molecule was called inactive.
In the case of `O=S1OC[C@@H]2[C@H](CO1)[C@]1(Cl)C(Cl)=C(Cl)[C@@]2(Cl)C1(Cl)Cl` (some centres not stated), the outcome was inactive.

A further experiment addresses T1, Estrogen receptor (Homo sapiens) + Estrogen receptor beta (Homo sapiens). The experiment is described as follows: OT_ER_ERaERb_1440: Odyssey Thera (OT) 24-hour HEK293T Protein-Complementation Assay for Estrogen Receptor-alpha/-beta Homodimer (AID 2283356).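 Note: heteromer of ER alpha and ER beta binding domains; hits raise reporter fluorescence and both agonists and antagonists give an increase.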 A digest of the protocol:
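24 h exposure; HEK293T PCA cells with ERα/ERβ LBD fragments; signal rise in nuclear or whole-cell fluorescence over vehicle.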
`O=C(CCl)Nc1ccccc1`: the outcome was inactive.
For the molecule `O=CCCl`, the result was inactive.
Consider `N#CCC#N`, for which the outcome was inactive.
The same measure, in the same setting: as for `O=C(O)COc1ccc(Cl)cc1`, the entry is “inactive”; as for `CCC[CH2][Sn]([Cl])([Cl])[CH2]CCC`, “inactive”; as for `CC(=Cc1ccccc1)[N+](=O)[O-]`, “inactive”.
With `CC(C)N(C(=O)CCl)c1ccccc1`, the outcome was inactive.
Turning to `O=C(NC(=O)c1c(F)cccc1F)Nc1cc(Cl)c(OC(F)(F)C(F)C(F)(F)F)cc1Cl` (configuration not stated), the AC50 was 50.2 µM (active).
Take `O=S1(=O)OC(c2cc(Br)c(O)c(Br)c2)(c2cc(Br)c(O)c(Br)c2)c2ccccc21`: the outcome was inactive.
Consider `CCCSP(=S)(OCC)Oc1ccc(SC)cc1` (configuration not stated), for which the AC50 is 24.1 µM (active).
On to `CC(C)=CC1C(C(=O)OCc2cccc(Oc3ccccc3)c2)C1(C)C` (configuration not stated), for which the outcome was inactive.
Turning to `CNC(=O)O/N=C/C(C)(C)S(C)(=O)=O`, the result was inactive.
For the molecule `CCOc1ccc(N)cc1`, the result was inactive.
As to `Cc1cc(Cl)ccc1OC(C)C(=O)O` (configuration not stated), the outcome was inactive.
Turning to `CCCCCCCCCCCCN(C)C`, the AC50 is 73.9 µM (active).
For `CC(O)(CS(=O)(=O)c1ccc(F)cc1)C(=O)Nc1ccc(C#N)c(C(F)(F)F)c1` (configuration not stated), the AC50 was 5.63 µM (active).
For the molecule `O=C(NC(=O)c1c(F)cccc1F)Nc1ccc(Cl)cc1`, the result was inactive.
Take `CCOCn1c(-c2ccc(Cl)cc2)c(C#N)c(Br)c1C(F)(F)F`: the AC50 is 12.4 µM (active).
As for `Oc1c(Br)cc(Br)cc1Br`, the outcome was inactive.
For the molecule `CCN(CCO)CCO`, the result was inactive.

The target in a further experiment is human Peroxisome Proliferator-activated Receptor alpha (PPARa), PPARA (gene 5465) (UniProt Q07869). The experiment is described as follows: NVS_NR_hPPARa: NovaScreen (NVS) Nuclear Receptor Binding Assay for human Peroxisome Proliferator-activated Receptor alpha (PPARa) (AID 2283359).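 Note: activity means loss of TR-FRET signal versus DMSO baseline.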 Put shortly: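 Cell-free TR-FRET binding assay with extracted PPARα protein, read 1 h after dosing. Primary screen in duplicate at 25 uM, with actives retested in concentration series. Loss of signal versus DMSO.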
Sequence of human Peroxisome Proliferator-activated Receptor alpha (PPARa), PPARA (gene 5465) (Q07869 whole entry, looked up): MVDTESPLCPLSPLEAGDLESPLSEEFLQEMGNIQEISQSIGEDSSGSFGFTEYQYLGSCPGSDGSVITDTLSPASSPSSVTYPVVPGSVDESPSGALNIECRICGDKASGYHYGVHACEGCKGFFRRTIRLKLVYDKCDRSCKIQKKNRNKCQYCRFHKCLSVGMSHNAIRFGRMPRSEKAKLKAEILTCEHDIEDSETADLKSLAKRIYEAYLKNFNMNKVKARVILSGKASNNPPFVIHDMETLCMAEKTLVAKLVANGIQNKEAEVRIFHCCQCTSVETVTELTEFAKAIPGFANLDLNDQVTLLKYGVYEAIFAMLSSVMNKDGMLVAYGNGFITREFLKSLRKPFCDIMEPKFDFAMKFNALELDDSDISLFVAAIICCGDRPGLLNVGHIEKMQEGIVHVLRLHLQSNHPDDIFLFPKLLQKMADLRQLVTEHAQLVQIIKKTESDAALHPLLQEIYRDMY
Take `O=C1c2ccccc2C(=O)C1C(=O)C(c1ccccc1)c1ccc(Cl)cc1` (configuration not stated): the result was inactive.
Regarding `O=[N+]([O-])c1ccc(Cl)c([N+](=O)[O-])c1`, the molecule was classed as inactive.
In the case of `N#CCC#N`, the call was inactive.
For the molecule `CCC[CH2][Sn]([Cl])([Cl])[CH2]CCC`, the half-maximal activity concentration (AC50) is 12 µM (active).

Values taken from PubChem BioAssay (EPA / NIEHS).
